Measured values as given in PubChem BioAssay.

System: not listed separately
Experiment: viability profiling in RPMI8226 myeloma cells – cell-based, resazurin fluorescence, basal, 24 h, PK04 Diversity Set, profiling panel (AID 1180);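 note: RPMI8826 multiple myeloma cell line at 5000 cells per well; test concentration not given here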
Conditions: higher = more signal

SMILES	z-score
C=C(COC)/C(=C/C[C@H](OC(=O)c1ccncc1)c1ccc(OCCO)cc1)c1cc(C(=O)OC)ccc1OC	-0.316
COc1ccc([Si](C)(C)[C@H]2[C@H](CCO)O[C@@]3(C(=O)N(Cc4ccccc4)c4ccc(N(C=O)c5ccccc5)cc43)[C@@H]2C)cc1	-1.28
C=CC[C@]1(C(=O)OC)N=C(c2ccc(OCCCO)cc2)O[C@H]1c1ccccc1N=[N+]=[N-]	-0.406
COc1ccccc1CN1C(=O)c2ccccc2[C@](Cc2ccccc2I)(C(=O)NCCCN(C)C)[C@@H]1c1ccc(CO)cc1	-6.58
CC1CC/C=C\[C@H]2OC34C=CCN(c5ccc(Cl)cc5)C(=O)[C@H]3N(CCCO)C(=O)[C@]4(C)C2C(=O)O1 (stereo partly specified)	-0.208
CC[C@H](C)C(=O)O[C@H]1CC[C@]2(C)C3=C(CCC2C1(C)C)[C@]1(C)CC[C@H]([C@H](C)CCCC(C)C)[C@@]1(C)CC3 (stereo partly specified)	1.09
CCOC(=O)C[C@H]1[C@H](OC(=O)c2cc3ccccc3oc2=O)[C@@H](NC(=O)C2CCCCC2)c2cc(OCCCO)ccc2N1C(=O)Cc1ccc(OC)cc1	-0.986
CC(C)C(=C=CC[C@@H](O)c1cccc(OCCO)c1)CCO	0.336
C=C(COC)/C(=C/C[C@H](OC(=O)c1ccncc1)c1cccc(OCCO)c1)c1cnc2ccccc2c1	-0.697
CC(C)CNC(=O)[C@@H]1c2ccccc2C(=O)N(Cc2ccccc2)[C@H]1c1ccc(CO)cc1	0.19
C=C(COC)C(=O)CC[C@@H](OC(C)=O)c1ccc(OCCO)cc1	-0.781
CCCCC(=C=CC[C@H](O)c1ccc(OCCO)cc1)C[C@H](O)c1ccccn1	1.76
CC(C)c1ccc(NN2C(C(O)C(C)C)C=CC3C(=O)N(c4ccccc4)C(=O)C32)cc1 (stereo unspecified)	0.0438
COCCOC(=O)N1C(=O)[C@@]2(c3cc(C#CC4=CCCCC4)ccc31)[C@H](C(=O)N1CCN(c3ncccn3)CC1)[C@H]1C(=O)O[C@H](c3ccccc3)[C@H](c3ccccc3)N1[C@@H]2c1ccccc1OCCO	0.318
CC(C)C(=C=CC[C@@H](O)c1ccccc1OCCO)C[C@@H](O)c1cc(Cl)cc(Cl)c1O	-0.932
COc1ccc(C(O)C2C=CC3C(=O)N(C)C(=O)C3N2Nc2ccc([N+](=O)[O-])cc2[N+](=O)[O-])cc1OCc1ccccc1 (stereo unspecified)	-1.39

Target: E3 ubiquitin-protein ligase XIAP (Homo sapiens) (UniProt P98170)
Sequence (P98170 whole entry, looked up): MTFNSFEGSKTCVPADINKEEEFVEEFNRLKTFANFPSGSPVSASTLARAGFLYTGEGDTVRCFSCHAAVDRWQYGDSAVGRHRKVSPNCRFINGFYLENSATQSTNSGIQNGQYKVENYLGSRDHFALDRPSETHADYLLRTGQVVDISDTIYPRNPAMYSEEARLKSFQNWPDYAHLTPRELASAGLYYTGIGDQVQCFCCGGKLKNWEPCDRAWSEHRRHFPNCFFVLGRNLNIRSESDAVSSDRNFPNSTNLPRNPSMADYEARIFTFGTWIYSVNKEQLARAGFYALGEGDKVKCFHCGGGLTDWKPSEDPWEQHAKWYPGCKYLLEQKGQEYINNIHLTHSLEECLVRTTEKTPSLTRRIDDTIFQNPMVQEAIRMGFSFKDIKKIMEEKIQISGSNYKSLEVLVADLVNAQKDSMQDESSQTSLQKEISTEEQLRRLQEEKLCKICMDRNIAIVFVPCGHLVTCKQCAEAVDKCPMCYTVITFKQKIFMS
Experiment: small molecules binding XIAP protein – biophysical, small-molecule microarray, fluorescence 635 nm, primary screen (AID 1181);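 note: score merges 667 nm emission and signal to noise over triplicate slides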
Conditions: higher = more signal

SMILES	composite z-score
O=C1OCCC/C=C\[C@H]2OC34C=CCN(Cc5ccccc5)C(=O)[C@H]3N(CCCCCO)C(=O)[C@@H]4C12 (stereo partly specified)	-0.157
CO[C@H]1O[C@H](CO)[C@@H](OC(=O)Nc2ccc(C(F)(F)F)cc2)[C@H](OC(=O)Nc2ccccc2-c2ccccc2)[C@H]1OC(=O)Nc1ccccc1-c1ccccc1	0.201
COCCOC(=O)N1C(=O)[C@@]2(c3cc(C#CCCO)ccc31)[C@H](C(=O)N1CCN(c3ncccn3)CC1)[C@H]1C(=O)O[C@H](c3ccccc3)[C@H](c3ccccc3)N1[C@@H]2c1ccc(O)cc1	-0.031
[N-]=[N+]=NCc1ccccc1[C@H]1OC(c2ccc(OCCCO)cc2)=N[C@@]1(Cc1ccccc1)C(=O)N1CCOCC1	0.0578
C=CCC(OC(C)=O)[C@@H]1[C@@H](N(Cc2ccc(-c3ccccc3)cc2)C(=O)c2ccc(C)cc2)c2cc(OCCCO)ccc2N1C(=O)c1ccc2ccccc2c1 (stereo partly specified)	-0.0357
CCCCC(O)C1C=CC2C(=O)N(C)C(=O)C2N1Nc1ccccc1 (stereo unspecified)	0.0742
COCCOC(=O)N1C(=O)[C@@]2(c3cc(C#CCC(C(=O)OC)C(=O)OC)ccc31)[C@H](C(=O)N1CCCCCCC1)[C@H]1C(=O)O[C@H](c3ccccc3)[C@H](c3ccccc3)N1[C@@H]2c1ccccc1OCCO	0.212
COC(=O)[C@@]1(Cc2ccccc2)[C@H]2c3cc(C(=O)N4CCCC4)n(Cc4ccc(C(F)(F)F)nc4)c3C[C@H]2CN1C(=O)c1ccccc1	0.0558
CN1C(=O)[C@]2(CCS(=O)(=O)c3ccccc3)N=C(c3ccc(OCCCO)cc3)O[C@@H]2c2ccccc21	0.0506
C=CCC(OC(C)=O)[C@@H]1[C@@H](N(Cc2cccc3ccccc23)C(=O)c2cccc3ccccc23)c2cc(OCCCO)ccc2N1C(=O)Cc1ccc2ccccc2c1 (stereo partly specified)	0.452
CCCCNC(=O)c1ccc(C#C[Si](C)(C)C)c(OC(C)=O)c1	-0.326
CCOC(=O)C1=CC[C@@H](c2ccccc2Cl)N(S(=O)(=O)c2ccc(C)cc2)[C@H]1c1cccc(OC)c1	-0.114
Cc1ccc(F)cc1S(=O)(=O)N[C@@H]1CCN(Cc2ccc3c(c2)OCO3)C1	0.13
C#CCN(C/C=C/c1ccccc1)[C@H](CO[Si](C)(C)C(C)(C)C)c1ccccc1	-0.295
N[C@@H](Cc1ccccc1)Cn1cc(C2(O)CCCCC2)nn1	-0.0767
COCCOC(=O)N1C(=O)[C@@]2(c3cc(C#CCC(C(=O)OC)C(=O)OC)ccc31)[C@H](c1ccc(OCCO)cc1)N1[C@H](c3ccccc3)[C@H](c3ccccc3)OC(=O)[C@H]1[C@@H]2C(=O)N1CCCCCCC1	0.519
COc1ccc(NC(=O)O[C@H]2[C@H](OC(=O)Nc3ccc4c(c3)OCO4)[C@H](OC(=O)Nc3ccc4c(c3)OCO4)[C@@H](OC)O[C@@H]2CO)cc1	0.52
COc1ccc(NN2C(C(O)c3cc(C(F)(F)F)cc(C(F)(F)F)c3)C=CC3C(=O)N(C4CCCCC4)C(=O)C32)cc1 (stereo unspecified)	-0.0669

SMILES	composite z-score
COCCOC(=O)N1C(=O)[C@@]2(c3cc(C#Cc4ccc(OC)cc4)ccc31)[C@H](C(=O)Nc1nc3ccccc3s1)[C@H]1C(=O)O[C@H](c3ccccc3)[C@H](c3ccccc3)N1[C@@H]2c1ccccc1OCCO	-0.221
C=C(COC)/C(=C/C[C@H](OC(=O)c1ccncc1)c1ccc(OCCO)cc1)c1cc(C(=O)OC)ccc1OC	0.177
COc1ccc([Si](C)(C)[C@H]2[C@H](CCO)O[C@@]3(C(=O)N(Cc4ccccc4)c4ccc(N(C=O)c5ccccc5)cc43)[C@@H]2C)cc1	-0.0668
C=CC[C@]1(C(=O)OC)N=C(c2ccc(OCCCO)cc2)O[C@H]1c1ccccc1N=[N+]=[N-]	0.509
COc1ccccc1CN1C(=O)c2ccccc2[C@](Cc2ccccc2I)(C(=O)NCCCN(C)C)[C@@H]1c1ccc(CO)cc1	-0.175
CC1CC/C=C\[C@H]2OC34C=CCN(c5ccc(Cl)cc5)C(=O)[C@H]3N(CCCO)C(=O)[C@]4(C)C2C(=O)O1 (stereo partly specified)	-0.151
CC[C@H](C)C(=O)O[C@H]1CC[C@]2(C)C3=C(CCC2C1(C)C)[C@]1(C)CC[C@H]([C@H](C)CCCC(C)C)[C@@]1(C)CC3 (stereo partly specified)	-0.304
CCOC(=O)C[C@H]1[C@H](OC(=O)c2cc3ccccc3oc2=O)[C@@H](NC(=O)C2CCCCC2)c2cc(OCCCO)ccc2N1C(=O)Cc1ccc(OC)cc1	0.214
CC(C)C(=C=CC[C@@H](O)c1cccc(OCCO)c1)CCO	-0.127
C=C(COC)/C(=C/C[C@H](OC(=O)c1ccncc1)c1cccc(OCCO)c1)c1cnc2ccccc2c1	-0.0156
CC(C)CNC(=O)[C@@H]1c2ccccc2C(=O)N(Cc2ccccc2)[C@H]1c1ccc(CO)cc1	0.0785
C=C(COC)C(=O)CC[C@@H](OC(C)=O)c1ccc(OCCO)cc1	-0.0848
CCCCC(=C=CC[C@H](O)c1ccc(OCCO)cc1)C[C@H](O)c1ccccn1	-0.142
CC(C)c1ccc(NN2C(C(O)C(C)C)C=CC3C(=O)N(c4ccccc4)C(=O)C32)cc1 (stereo unspecified)	0.132
COCCOC(=O)N1C(=O)[C@@]2(c3cc(C#CC4=CCCCC4)ccc31)[C@H](C(=O)N1CCN(c3ncccn3)CC1)[C@H]1C(=O)O[C@H](c3ccccc3)[C@H](c3ccccc3)N1[C@@H]2c1ccccc1OCCO	-0.312
CC(C)C(=C=CC[C@@H](O)c1ccccc1OCCO)C[C@@H](O)c1cc(Cl)cc(Cl)c1O	-0.232
COc1ccc(C(O)C2C=CC3C(=O)N(C)C(=O)C3N2Nc2ccc([N+](=O)[O-])cc2[N+](=O)[O-])cc1OCc1ccccc1 (stereo unspecified)	0.165
